Data published in PubChem BioAssay (NCATS).
Values without a mark were called inactive. For some assays here: Potency and affinity values are given separately. Activity calls are given as the source filed them. The rule behind the calls is not given here.

Columns and labels:
[1] = Ebola virus entry assay, green fluorescence channel
[2] = Ebola virus entry assay, blue channel fluorescence
[3] = Ebola virus entry assay, ratio channel
[4] = Ebola virus entry assay, reporter ratio channel; Channel type: primary
[5] = Ebola virus entry assay, blue channel (ratio component)
Throughout, for efficacy: 0% is about no effect.

| SMILES | efficacy [1] | outcome [2] | outcome [3] | outcome [4] | AC50 [2] | AC50 [3] | AC50 [4] | outcome [5] |
| --- | --- | --- | --- | --- | --- | --- | --- | --- |
| CC(=O)NC(Cc1ccccc1)C(=O)O (stereo unspecified) | 29.9% | inactive | inactive | inactive | – | – | – | – |
| COC(=O)Nc1nc2ccc(S(=O)c3ccccc3)cc2[nH]1 (stereo unspecified) | 35.9% | – | – | – | 3.16 µM (active) | 1.78 µM (active) | 1.78 µM (active) | – |
| Clc1ccc(C(Cn2ccnc2)OCc2c(Cl)cccc2Cl)c(Cl)c1 (stereo unspecified) | -112% | – | – | – | 14.1 µM (active) | 8.91 µM (active) | 8.91 µM (active) | – |
| CN1CCCN(C(c2ccccc2)c2ccc(Cl)cc2)CC1 (stereo unspecified) | 53.7% | – | – | – | 3.16 µM (active) | 3.16 µM (active) | 3.16 µM (active) | – |
| CCCCCCCCCCCCCCCC[N+](C)(C)CCN(Cc1ccc(OC)cc1)c1ncccn1 | -93.3% | – | inactive | – | 39.8 µM (active) | – | 39.8 µM (active) | – |
| [O-][n+]1ccccc1SSc1cccc[n+]1[O-] | 40.7% | – | – | – | 1.26 µM (active) | 1.26 µM (active) | 1.26 µM (active) | – |
| Cc1ccc(/C(=C\CN2CCCC2)c2ccccn2)cc1 | 48.9% | – | – | – | 31.6 µM (active) | 28.2 µM (active) | 28.2 µM (active) | – |
| CCCCNc1ccc(C(=O)OCCN(CC)CC)cc1 | 87.1% | – | – | – | 39.8 µM (active) | 22.4 µM (active) | 22.4 µM (active) | – |
| CCN(CC)CCOC(=O)C(c1ccccc1)c1ccccc1 | 39% | – | inactive | – | 20 µM (active) | – | 39.8 µM (active) | – |
| CN(C)CCCN1c2ccccc2Sc2ccccc21 | 62.9% | – | – | – | 5.62 µM (active) | 5.01 µM (active) | 5.01 µM (active) | – |
| CC(CC1c2ccccc2CCc2ccccc21)CN(C)C (stereo unspecified) | 28.4% | – | – | – | 6.31 µM (active) | 3.98 µM (active) | 3.98 µM (active) | – |
| CC1=C(CC(=O)O)c2cc(F)ccc2/C1=C\c1ccc(S(C)=O)cc1 (stereo unspecified) | 55.9% | inactive | inactive | inactive | – | – | – | – |
| CCN1CCCC(OC(=O)C(c2ccccc2)c2ccccc2)C1 (stereo unspecified) | 26.3% | – | – | – | 25.1 µM (active) | 20 µM (active) | 20 µM (active) | – |
| CN(C)c1ccc(C(=C2C=CC(=[N+](C)C)C=C2)c2ccccc2)cc1 | -236% | – | – | – | 0.891 µM (active) | 0.708 µM (active) | 0.708 µM (active) | – |
| Cc1cccc(N(C)C(=S)Oc2ccc3c(c2)C2CCC3C2)c1 (stereo unspecified) | 40.9% | – | inactive | – | 39.8 µM (active) | – | 39.8 µM (active) | – |
| CCCCCCCCCCCCCCCC[n+]1ccccc1 | -209% | – | – | – | 20 µM (active) | 14.1 µM (active) | 14.1 µM (active) | – |
| CCn1c(=O)c2c(nc(C=Cc3ccc(OC)c(OC)c3)n2C)n(CC)c1=O | 44.2% | inactive | inactive | inactive | – | – | – | inactive |
| COC(=O)C1=C(C)NC(C)=C(C(=O)OCCN2CCN(C(c3ccccc3)c3ccccc3)CC2)C1c1cccc([N+](=O)[O-])c1 (stereo unspecified) | 60.1% | – | – | – | 15.8 µM (active) | 10 µM (active) | 10 µM (active) | – |
| C[C@H]1O[C@@H](O[C@H]2CC[C@@]3(C)[C@H](CC[C@@H]4[C@@H]3C[C@@H](O)[C@]3(C)[C@@H](C5=CC(=O)OC5)CC[C@]43O)C2)C[C@H](O)[C@@H]1O[C@H]1C[C@H](O)[C@H](O[C@H]2C[C@H](O)[C@H](O[C@@H]3O[C@H](CO)[C@@H](O)[C@H](O)[C@H]3O)[C@@H](C)O2)[C@@H](C)O1 | -58.9% | – | – | – | 1.58 µM (active) | 0.891 µM (active) | 0.891 µM (active) | – |
| CCCCN(CCCC)CC(O)c1cc(Cl)cc2c1-c1ccc(Cl)cc1/C2=C/c1ccc(Cl)cc1 (stereo unspecified) | 120% | – | – | – | 39.8 µM (active) | 39.8 µM (active) | 39.8 µM (active) | – |
| C1CCC(C(CC2CCCCN2)C2CCCCC2)CC1 (stereo unspecified) | -230% | – | – | – | 1.78 µM (active) | 0.891 µM (active) | 0.891 µM (active) | – |
| C[C@@H]1CCC[C@H](C)N1CCCC(O)(c1ccccc1)c1ccccn1 (stereo partly specified) | 81.9% | – | – | – | 25.1 µM (active) | 22.4 µM (active) | 22.4 µM (active) | – |
| O=C(CCCN1CCC(O)(c2cccc(C(F)(F)F)c2)CC1)c1ccc(F)cc1 | 61.9% | – | – | – | 25.1 µM (active) | 20 µM (active) | 20 µM (active) | – |
| CO[C@@H]1[C@@H](OC)[C@H](C)[C@@](O)(CC(=O)O)O[C@H]1[C@H](C)[C@H]1O[C@@]2(CC[C@@](C)([C@H]3CC[C@@](C)([C@@H]4O[C@@H]([C@H]5O[C@](C)(O)[C@H](C)C[C@@H]5C)C[C@@H]4OC4C[C@H](OC)[C@@H](OC)[C@H](C)O4)O3)O2)C[C@H](O)[C@H]1C (stereo partly specified) | -69.9% | – | – | – | 1.58 µM (active) | 1 µM (active) | 1 µM (active) | – |
| CCC(=O)c1ccc2c(c1)N(CCCN(C)C)c1ccccc1S2 | 153% | – | – | – | 20 µM (active) | 17.8 µM (active) | 17.8 µM (active) | – |
| Cc1cc(C)c(/C=C2\C(=O)Nc3ccccc32)[nH]1 | 78.6% | inactive | inactive | – | – | – | 35.5 µM (active) | inactive |
| CNC[C@H](O)c1ccc(O)c(O)c1 | 27.1% | inactive | inactive | inactive | – | – | – | inactive |
| CC(=O)OCC(=O)[C@@]12N=C(C)O[C@@H]1C[C@H]1[C@@H]3CCC4=CC(=O)C=C[C@]4(C)[C@H]3[C@@H](O)C[C@@]12C | 27% | inactive | inactive | inactive | – | – | – | inactive |
